The source made the active and inactive calls. How the calls were made is not given here.

The target in the experiment is Pantothenate synthetase (Mycobacterium tuberculosis (strain ATCC 25618 / H37Rv)) (UniProt P9WIL5). Briefly: Recombinant Mtb pantothenate synthetase (PanC) inhibitors, coupled enzyme, confirmatory (AID 375).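 Further: 0% = full reaction with vehicle and 100% = no enzyme background.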 To be noted: coupled enzyme assay; at 10 µM, stronger effect = higher value.
Pantothenate synthetase (Mycobacterium tuberculosis (strain ATCC 25618 / H37Rv)), sequence (P9WIL5 whole entry, looked up): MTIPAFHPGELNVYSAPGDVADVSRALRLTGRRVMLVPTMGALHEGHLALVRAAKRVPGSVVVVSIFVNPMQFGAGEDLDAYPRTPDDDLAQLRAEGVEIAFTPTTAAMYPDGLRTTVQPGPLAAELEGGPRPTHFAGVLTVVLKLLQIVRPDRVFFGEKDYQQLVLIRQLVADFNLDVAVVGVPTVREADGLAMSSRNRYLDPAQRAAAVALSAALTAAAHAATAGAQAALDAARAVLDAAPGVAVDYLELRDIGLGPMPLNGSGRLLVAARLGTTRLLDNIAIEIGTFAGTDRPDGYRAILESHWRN
Take `O=c1c2ccccc2sn1-c1ccc(S(=O)(=O)N2CCCCC2)cc1`: the inhibition is 0% (inactive).
In the case of `Oc1cccc(C=NCc2ccccc2)c1O`, the inhibition was 0% (inactive).
As to `Cc1cc(=O)n(C)c(=O)n1CCCNc1ccccc1`, the inhibition was 2% (inactive).
Take `CCc1cc(=O)n2[nH]c(C)c(-c3ccccc3OC)c2n1`: the inhibition was 4% (inactive).
To `COc1ccc(S(=O)(=O)N2CCN(CC(=O)Nc3ccc(C)c(F)c3)CC2)cc1` belongs 0% (inactive).
To `CCCSc1nc2c(cnn2-c2ccc(C)cc2)c(=O)[nH]1` belongs 0% (inactive).
Turning to `N#Cc1c(N)n(CCOC(=O)c2cccc(Br)c2)c2nc3ccccc3nc12`, the inhibition was 3% (inactive).
To `COc1ccccc1C(=O)NC(C)C(c1cccs1)N1CCN(C)CC1` (stereo not given) belongs 3% (inactive).
As to `C/C(N)=C(\C#N)C(=O)NCCc1ccccn1`, the inhibition is 0% (inactive).
To `COCCOC(=O)C1=C(C)OC(N)=C(C#N)C1c1ccc2c(c1)OCO2` (stereo not given) belongs 0% (inactive).
In the case of `CC1CN(Cc2nc3c(c(=O)[nH]c(=O)n3C)n2CC(N)=O)CC(C)O1` (stereo not given), the inhibition is 4% (inactive).
Regarding `O=C1NC2(Nc3ccccc31)C(=O)Nc1ccccc12` (stereo not given), the inhibition is 0% (inactive).
`CCCC(=O)N(c1ccc2oc(=O)sc2c1)S(=O)(=O)c1ccccc1`: the inhibition is 0% (inactive).
Regarding `Cc1ccccc1Cc1c(C)nc2c(C(=O)N3CCN(Cc4ccc5c(c4)OCO5)CC3)cnn2c1C`, the inhibition is 5% (inactive).
For the compound `COc1cccc(NC(=O)N(Cc2ccco2)C(C)c2cccs2)c1` (stereo not given), the inhibition was 2% (inactive).
Then `Cc1ccc(-c2nn(C)c(=O)c3ccccc23)cc1S(=O)(=O)NCCN1CCOCC1`, with 2% (inactive); and `COc1ccc(C(CC(=O)O)NC(=O)c2ccccc2)cc1OC` (stereo not given), with 0% (inactive).
For `Cc1cc2ncc(-c3ccc(Cl)cc3)c(N)n2n1`, the inhibition is 0% (inactive).
For the compound `O=c1nc(N2CCCC2)nc(Nc2ccccc2)[nH]1`, the inhibition was 0% (inactive).
As for `Cc1ccc(-n2ncc3c(=O)[nH]c(SC(C)C)nc32)cc1`, the inhibition is 0% (inactive).
With `OCCNc1nc2ccc(Cl)cc2[nH]1`, the inhibition is 0% (inactive).
To `COc1ccc(-c2cn3c(C)c(C(=O)Nc4cc(NC(C)=O)ccc4OC)sc3n2)cc1` belongs 4% (inactive); to `CC(=O)OCC(=O)[C@H]1CC[C@H]2[C@@H]3CC=C4C[C@@H](O)CC[C@]4(C)[C@H]3CC[C@]12C`, 1% (inactive); to `Cc1cc(C)c(NC(=O)CSc2nc3c(c(=O)n2C)SC(C)C3)c(C)c1` (stereo not given), 0% (inactive).
Regarding `CCOC(=O)c1[nH]c(C)c(C(=O)N2CCN(c3ccc(F)cc3)CC2)c1C`, the inhibition was 0% (inactive).
As to `Cc1noc(C)c1C(=O)N1CCN(C(=O)c2sc3cc(Cl)ccc3c2Cl)CC1`, the inhibition is 7% (inactive).
To `C=CCn1c(SCc2ccc3nonc3c2)nnc1-c1cccs1` belongs 7% (inactive).
Then `CC(NC(=O)OCc1ccccc1)C(=O)N1CC(O)CC1C(=O)O` (stereo not given), with 0% (inactive); and `CCc1nnc(NC(=O)C2CC(=O)N(Cc3ccco3)C2)s1` (stereo not given), with 0% (inactive); and `CC(C)(C)NC(=O)COC(=O)c1snc(C(=O)NC2CCCCC2)c1N`, with 3% (inactive).
`O=C(NCCN1CCOCC1)c1csc2c1CCCC2`: the inhibition is 0% (inactive).
On to `N#Cc1c(/N=C/c2cccs2)sc2c1CCCCC2`, for which the inhibition is 0% (inactive).
Then `COc1cc(NC(=O)c2cc(OC)c(OC)c(OC)c2)c(OC)cc1NC(=O)CN1CCCCC1`, with 1% (inactive); and `Cc1cc(C)cc(-n2ccnc2SCC(=O)Nc2ccc3c(c2)OCCO3)c1`, with 0% (inactive); and `[O-][n+]1c2ccc3nonc3c2nn1-c1ccccc1Cl`, with 0% (inactive).
`COc1ccc(C(=O)N2CCN(C(=O)c3ccco3)CC2)cc1OC`: the inhibition is 4% (inactive).
Then `CCOC(=O)Cn1c(CCC(=O)O)ccc1-c1ccc(F)cc1`, with 3% (inactive).
On to `CCOC(=O)c1ccc(-c2c(C(=O)OCC)oc3cc(O)c(CC)cc3c2=O)o1`, for which the inhibition was 3% (inactive).
For the compound `COc1ccc(S(=O)(=O)NC2CCCCC2)c(C)c1C`, the inhibition is 4% (inactive).
To `Cc1cc(C)n(CC2CC(=O)N(c3ccc(Cl)c(Cl)c3)C2=O)n1` (stereo not given) belongs 0% (inactive).

The term inhibition denotes the share of the control response that was lost under treatment.

These data come from PubChem BioAssay.
